Targets include CBR1; CBWD1; CCDC102B; CCDC19; CCDC47; CCDC136; CCDC124; CCDC56; CD180; CD320; CDC34; CDC42BPB; CDC42SE1; CDC23; CHCHD8.
Common to all, as to assay: pooled miR-30 sensor sort-seq; sequence = guide strand
Common to all, as to settings: shRNA

The record followed here is the OligoGym collection.
Note: reference of the scale not given here.

In the experiment with CBR1, TATGACATTGTAAATGCCCTTT had a sensor-assay potency score (higher = more potent) of -0.242.

For the sequence AAGCAACTTGTCTAGTAGCTTC, the sensor-assay potency score (higher = more potent) in the experiment with CBWD1 was -0.327.

TAGTACATTAGTGAGTGCTAAT displayed a sensor-assay potency score (higher = more potent) with CBR1 of -1.35.

Take TTGAATATGAAAGGGTGTGGGA: the sensor-assay potency score (higher = more potent) with CBR1 was found to be 0.163.

TTCAGGAGGATCTTGTCCCCTT: in the experiment with CBR1, the sensor-assay potency score (higher = more potent) is -0.643.

In turn, TTGTTGAATAAATCAACACCAT returned a sensor-assay potency score (higher = more potent) with CCDC102B of -0.659.

Sequence TTGAAGGGTATGCTTATCTCGG gave a sensor-assay potency score (higher = more potent) with CCDC19 of -0.289.

In the experiment with CCDC47, TTTCATTTGCTTCTTTTCCAAC yielded a sensor-assay potency score (higher = more potent) of -1.25.

In the experiment with CCDC19, TTTTCCTCTTGATCTCATCGAT showed a sensor-assay potency score (higher = more potent) of 0.115.

TTCAATGCAGTACTTCTCGGGA gave a sensor-assay potency score (higher = more potent) with CCDC19 of -0.758.

TTACAAGGAACTCAGGTTCTTA gave a sensor-assay potency score (higher = more potent) in the experiment with CCDC136 of -0.441.

As for TCGTCGTCCTTCCAGTAGGCAT, in the experiment with CCDC124, the sensor-assay potency score (higher = more potent) is -1.51.

In the experiment with CCDC136, TAACAGGGAAATCTCCTCCCGT displayed a sensor-assay potency score (higher = more potent) of -0.529.

In the experiment with CCDC47, TAAAGTAAAGTTGCTCTCCAAA returned a sensor-assay potency score (higher = more potent) of -1.24.

On to TTTGCTAGAAGAAGTATCTGGT, for which, in the experiment with CCDC47, the sensor-assay potency score (higher = more potent) amounted to 0.978.

Take TTGAGGATAATCTTGCTCATGT: the sensor-assay potency score (higher = more potent) with CCDC19 is -0.0129.

Take TCGGGTGTCAGCTTCTCCCGAG: the sensor-assay potency score (higher = more potent) with CCDC56 is -0.206.

TTCCTGACACTTGTTCTTCATG: the sensor-assay potency score (higher = more potent) with CCDC136 was -1.21.

TGCAGGAACATCAACAATCGTT registered a sensor-assay potency score (higher = more potent) with CCDC47 of -0.762.

In turn, TTCTGTTTCATGATCTTCTTTC showed a sensor-assay potency score (higher = more potent) with CCDC19 of -0.0443.

With TTTGATTCGCTCAAACTCCTCA, the sensor-assay potency score (higher = more potent) with CCDC19 is 0.0568.

Turning to TTCTTTTTGGATCTGCTGCTTC, the sensor-assay potency score (higher = more potent) in the experiment with CCDC19 is -0.755.

TTCTGCGCCACTCTCTGTCTGC: the sensor-assay potency score (higher = more potent) in the experiment with CCDC19 was -0.303.

As to TTGCACTTGATCACTCACTGGC, the sensor-assay potency score (higher = more potent) in the experiment with CCDC47 amounted to 0.924.

Regarding TTTTGCTAGAAGAAGTATCTGG, the sensor-assay potency score (higher = more potent) in the experiment with CCDC47 is 0.452.

In turn, TGGGAAATCGAGTAGAAGGTGT had a sensor-assay potency score (higher = more potent) in the experiment with CCDC56 of 0.0738.

As for TTCATTTCCATTTCTGCACGGA, in the experiment with CCDC136, the sensor-assay potency score (higher = more potent) was -0.0377.

In the experiment with CCDC136, TAGAGAACGCAGCTCACCTTGG yielded a sensor-assay potency score (higher = more potent) of -0.542.

TTGCGGAATCCTCTGCTGCTTG returned a sensor-assay potency score (higher = more potent) in the experiment with CCDC136 of -0.962.

On to TTCAGTAACAGAGTCTTCCATG, for which the sensor-assay potency score (higher = more potent) with CCDC47 is -0.75.

For TTCTAGATAATAACTCTCCCAG, the sensor-assay potency score (higher = more potent) in the experiment with CCDC47 is -0.381.

In turn, TTAGCATTGAGGATAATCTTGC came in with a sensor-assay potency score (higher = more potent) with CCDC19 of 0.12.

TTGTTGACTGACAGAGAGCCAA: the sensor-assay potency score (higher = more potent) with CCDC136 is -0.719.

TAAGTCTTGTCTCTTGAGGAAC gave a sensor-assay potency score (higher = more potent) with CCDC47 of -1.49.

TTGGATCTGCTGCTTCTCCAGG showed a sensor-assay potency score (higher = more potent) with CCDC19 of -1.06.

With TTGTCGTCGTCCTTCCAGTAGG, in the experiment with CCDC124, the sensor-assay potency score (higher = more potent) is -1.14.

On to TTCTCTGTTGAGTCGGAACTTT, for which the sensor-assay potency score (higher = more potent) with CCDC47 was -0.845.

In turn, TTGCCTTCTCTGTTGAGTCGGA came in with a sensor-assay potency score (higher = more potent) with CCDC47 of -0.0399.

Turning to TTTCTCATGCTCTAACAGGGAA, the sensor-assay potency score (higher = more potent) with CCDC136 is -0.6.

TTCTATTTCCTTAAGTTCGCTT registered a sensor-assay potency score (higher = more potent) with CCDC136 of 0.0212.

For the sequence TTTCCTCTTGATCTCATCGATG, the sensor-assay potency score (higher = more potent) with CCDC19 was -0.984.

In the case of TCTGCTTCTTGGCATCAGCGGC, the sensor-assay potency score (higher = more potent) with CCDC124 is -1.05.

In the experiment with CCDC136, TTAAGTTCGCTTTCTTTCTCAT registered a sensor-assay potency score (higher = more potent) of -0.0696.

Sequence TTAAATGTAAACAACAGTGTCC gave a sensor-assay potency score (higher = more potent) with CCDC47 of 0.382.

TTCAAGTTCATTCTGCATCCGG had a sensor-assay potency score (higher = more potent) with CCDC136 of 0.279.

Take TTTCTGAAGTCTGAGACTCTGC: in the experiment with CCDC136, the sensor-assay potency score (higher = more potent) was -0.127.

TGAAGTAGGTTGGTCTTCGTGA yielded a sensor-assay potency score (higher = more potent) in the experiment with CD180 of -0.298.

In the case of TCTGTTCTGACAGCAGCAGGGA, in the experiment with CD320, the sensor-assay potency score (higher = more potent) is -0.673.

As to TTGCGCAGTTTCTTGTCAGTTC, the sensor-assay potency score (higher = more potent) with CD320 is -0.101.

TTGAGCTCCAGCAGCAGCGCCT had a sensor-assay potency score (higher = more potent) in the experiment with CDC34 of -0.656.

In the case of TAGTCGTCGTAGAAGAGGTCTG, the sensor-assay potency score (higher = more potent) in the experiment with CDC34 was -0.479.

Take TAGAGCATCTCATACATGCAGA: the sensor-assay potency score (higher = more potent) in the experiment with CDC42BPB is -0.774.

As for TTAGGGTGCCACATCTTGGTCA, in the experiment with CDC34, the sensor-assay potency score (higher = more potent) was -0.421.

Take TACTATTCTCTTAAGGTCCTAG: the sensor-assay potency score (higher = more potent) with CDC42BPB is -0.0384.

In the case of TCATCTTCAAACATGATCCAAA, the sensor-assay potency score (higher = more potent) in the experiment with CDC42BPB is -0.68.

Take TTTGATTTTGGAAATCTCTTGC: the sensor-assay potency score (higher = more potent) with CDC42BPB is 0.44.

TTCCTGTACATCACGGAGGCGT had a sensor-assay potency score (higher = more potent) in the experiment with CDC34 of -0.234.

Take TCTTCTTCTTCGGCTGGGGTTT: the sensor-assay potency score (higher = more potent) with CDC42SE1 is -1.24.

In the experiment with CDC42BPB, TTTCCTTGGACAACACTGGAGG gave a sensor-assay potency score (higher = more potent) of -0.765.

Take TGGTCTTCACGCAGTACTCGGC: the sensor-assay potency score (higher = more potent) with CDC34 is -1.2.

As for TAGTCGATGGGGAACTTGAGGC, in the experiment with CDC34, the sensor-assay potency score (higher = more potent) was -1.23.

TATAGCTAACAATATAGCCATC had a sensor-assay potency score (higher = more potent) with CDC23 of -1.75.

In the experiment with CDC34, TCGTCCACCAGTGTCACGCGGA had a sensor-assay potency score (higher = more potent) of -0.898.

For TCCTCGTAGTAGTCGTCGTAGA, the sensor-assay potency score (higher = more potent) in the experiment with CDC34 was -1.72.

In turn, TAGTAGTCGTCGTAGAAGAGGT gave a sensor-assay potency score (higher = more potent) with CDC34 of -0.785.

TCCACTTCCTGTACATCACGGA: the sensor-assay potency score (higher = more potent) with CDC34 is -0.313.

Sequence TTCGATTTCTTCATTTAGCTTT displayed a sensor-assay potency score (higher = more potent) with CDC42BPB of 0.598.

In the experiment with CDC34, TCGTAGTAGTCGTCGTAGAAGA gave a sensor-assay potency score (higher = more potent) of -1.53.

TTGGTCAGGAACCGAAAGGCTG came in with a sensor-assay potency score (higher = more potent) in the experiment with CDC34 of -0.731.

Sequence TTCCACTTCCTGTACATCACGG registered a sensor-assay potency score (higher = more potent) in the experiment with CDC34 of -0.553.

In the case of TTCTGAATCATGCACCTCCTTC, the sensor-assay potency score (higher = more potent) in the experiment with CDC42BPB was -0.418.

In turn, TTGGTCTTCACGCAGTACTCGG showed a sensor-assay potency score (higher = more potent) with CDC34 of -1.15.

In the experiment with CDC42BPB, TTTCACTTCTAGCACATGGGAG yielded a sensor-assay potency score (higher = more potent) of -0.202.

TTGAAGTAGATCAAGCGTGGAG gave a sensor-assay potency score (higher = more potent) in the experiment with CDC42BPB of 0.0489.

Regarding TAGATCGCCCTCGTCCACCAGT, the sensor-assay potency score (higher = more potent) in the experiment with CDC34 was -0.743.

On to TGAACTGCACCTGTCATGGCAA, for which the sensor-assay potency score (higher = more potent) with CDC42SE1 was -0.419.

On to TTTAATGTCTCTGTGCACGTAA, for which the sensor-assay potency score (higher = more potent) with CDC42BPB worked out at 0.422.

On to TCATCGTCCCCGAAGCAGCTGT, for which the sensor-assay potency score (higher = more potent) in the experiment with CDC34 was -0.635.

TCGTCGTAGAAGAGGTCTGAGC yielded a sensor-assay potency score (higher = more potent) with CDC34 of -1.59.

In the experiment with CDC34, TAGGGTGCCACATCTTGGTCAG registered a sensor-assay potency score (higher = more potent) of 0.104.

In the experiment with CDC34, ACACTCAGGAGAATGGTCCTGA showed a sensor-assay potency score (higher = more potent) of 0.312.

TTATTTCAAAGTCTTCTCGATG came in with a sensor-assay potency score (higher = more potent) in the experiment with CDC42BPB of -1.07.

Regarding TAGAAGAGGTCTGAGCCCTCGT, the sensor-assay potency score (higher = more potent) with CDC34 was -0.00353.

In the experiment with CDC34, ATGATGTCTGTGTACTCCCGAT showed a sensor-assay potency score (higher = more potent) of -1.21.

In turn, TTGCTCTCTTTCCACTTCCTGT displayed a sensor-assay potency score (higher = more potent) with CDC34 of -0.991.

In the experiment with CDC42SE1, TTGGATCTCATCTGCTCCTGAA registered a sensor-assay potency score (higher = more potent) of -0.616.

As to TCGTAGAAGAGGTCTGAGCCCT, the sensor-assay potency score (higher = more potent) in the experiment with CDC34 is -0.356.

In turn, TGTCTGTGTACTCCCGATCCTT registered a sensor-assay potency score (higher = more potent) with CDC34 of -1.06.

For TTTGATTTCTTTATCTCGGTTT, the sensor-assay potency score (higher = more potent) with CDC42BPB turned out to be 0.716.

ATCGTCTTTCTTCACCCGTTGG showed a sensor-assay potency score (higher = more potent) in the experiment with CHCHD8 of -0.879.
